Measurements as given in PubChem BioAssay (NCI).
The panel holds about 83,000 compounds, 20% with a hit somewhere; the sample as a whole holds those more often.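 Results are percent growth after 48 hours of single-concentration exposure. 100 means growth as in untreated cells, lower positive values show inhibition; negative values down to -100 show cell death.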 Values without a mark were called inactive. Active and inactive are the calls of the source.

The compounds below were run on HCC-2998 colon (assay: NCI-60 one-dose screen, 48 h (100 = growth as untreated, 0 = no growth, -100 = all killed)). Conditions: 10 µM.
Description: Growth inhibition of the HCC-2998 human tumor cell line is measured as a screen for anti-cancer activity. Cells are grown in 96 well plates and exposed to the test compound for 48 hours. Compounds are tested at a single concentration, which is 10^-5 M for most compounds. The reported endpoint is percent growth (GI% or GIPRCNT), where numbers from 0 - 100% represent growth inhibition, and numbers from -100% - 0 represent cell death. For example, a value of 40 represents 60% growth inhibition. A value of 0 means no net growth occurred over the course of the experiment. A value of -40 indicates 40% of cells at the beginning of the experiment died by the end of the experiment. A value of -100 means all cells are dead at the end of the experiment.
NCI-60 Human Tumor Cell Lines Screen was performed using the standard one-dose NCI protocol, which is described in more detail at https://dtp.cancer.gov/discovery_development/nci-60/default.htm.
Compounds with GIPRCNT values below 10 were considered active. Activity score was based on GIPRCNT using the following formula: […]
Score is 0 for GIPRCNT values of 100 or above, 50 for GIPRCNT values of 0, and 100 for GIPRCNT values of -100.

**Q.** How did the growth turn out when `Fc1ccc(-c2nnc(-c3c(-c4ccc(F)cc4)nc4ccccn34)o2)cc1` was run?
**A.** 94.1%

**Q.** With `CN(C)C(=S)N/N=C\C=N/NC(=S)N(C)C` as the compound, how does the growth read?
**A.** 80.4%

**Q.** With `COc1cc(-c2nn3c(/C=C4/C(=O)Nc5ccccc54)c(-c4ccc(C)cc4)nc3s2)cc(OC)c1OC` as the compound, how does the growth read?
**A.** 85.1%

**Q.** Which growth does the source give for `CCN(CC)CCN1CC(=O)Nc2cc(Cl)ccc21` here?
**A.** 102%

**Q.** How did the growth turn out when `CN(C)CCCn1c(=O)c2ccccc2c2cnc3[nH]ccc3c21` was run?
**A.** 30.3%

**Q.** Which growth does the source give for `Clc1ccc(Sc2nc(NC3CC3)nc(Sc3ccc(Cl)cc3)n2)cc1` here?
**A.** 90.2%

**Q.** `O=C(Nc1ccncc1)C(=O)c1cn(S(=O)(=O)c2ccc(F)cc2)c2ccccc12` was tested. Which growth did it give?
**A.** 61.6%

**Q.** Which growth does the source give for `COc1ccc(OC)c2c1C(=O)CC2C` (stereo not given) here?
**A.** 113%

**Q.** For `COc1cc2nc(Nc3cccc(NC(C)=O)c3)nc(N)c2cc1OC`, which growth is on record?
**A.** 113%

**Q.** With `Nc1nc(N)c2c(ccc3nccc32)[nH]1` as the compound, how does the growth read?
**A.** 54.4%

**Q.** Which growth does the source give for `c1ccc(C(NC2CC3CCC2C3)c2ccccc2)cc1` (stereo not given) here?
**A.** 102%

**Q.** With `O=C1c2ccc3c4c(ccc(c24)C(=O)N1CCNCc1ccccc1)C(=O)N(CCNCc1ccccc1)C3=O` as the compound, how does the growth read?
**A.** -92.2% (active)

**Q.** How did the growth turn out when `O=C1/C(=C/c2ccc(Cl)cc2)SC(=Nc2ccc(Cl)cc2)N1Cc1nc2ccccc2[nH]1` was run?
**A.** 62%

**Q.** How did the growth turn out when `Cc1ccc(C(=O)N2C/C(=C/c3ccc(F)cc3)C(=O)/C(=C/c3ccc(F)cc3)C2)cc1` was run?
**A.** 108%

**Q.** `CC/C(=C(/c1ccc(OCCN(C)C)cc1)c1ccc(OC(=O)CCCCCCCCC(=O)c2c(C)[nH]c(/C=C3\N=C(c4ccc[nH]4)C=C3OC)c2C)cc1)c1ccccc1` was tested. Which growth did it give?
**A.** 100%

**Q.** How did the growth turn out when `COc1cc(NC(=O)CCSc2nc3ccc(Cl)cc3c(=O)n2Cc2ccccc2)cc(OC)c1OC` was run?
**A.** 100%

**Q.** `CC1(C)OC2=C(CC1Br)C(=O)C(=O)c1ccccc12` (stereo not given) was tested. Which growth did it give?
**A.** -19.7% (active)

**Q.** For `CC(C)=CCc1cc(O)cc2c1OC(C=C(C)C)C1=C2C(=O)C2=C(NCCS2(=O)=O)C1=O` (stereo not given), which growth is on record?
**A.** -12.6% (active)

**Q.** How did the growth turn out when `CNc1ccc(CSc2ccc(C)cc2)cc1` was run?
**A.** 94%

**Q.** With `CSc1nc(=O)n(Cc2ccc(F)cc2)c(=O)n1Cc1ccc(C)cc1` as the compound, how does the growth read?
**A.** 95.5%

**Q.** With `CNc1ncc(-c2ccc(C(F)(F)F)cc2)c(NC2CCCCCC2)n1` as the compound, how does the growth read?
**A.** 91.1%

**Q.** For `COc1cc(-c2cc(/C=C3\C(=O)Nc4ccc(Cl)cc43)[nH]n2)cc(OC)c1OC`, which growth is on record?
**A.** 73.2%

**Q.** With `O=C1ON=[N+](c2ccc(Cc3ccc([N+]4=NOC(=O)C4CN4CCOCC4)cc3)cc2)C1CN1CCOCC1` (stereo not given) as the compound, how does the growth read?
**A.** 80.5%

**Q.** How did the growth turn out when `COc1ccc(-n2c(SCc3cc(OC)c(OC)c(OC)c3)nc3ccc(C)cc3c2=O)cc1` was run?
**A.** 75.7%

**Q.** For `COc1ccc(-c2nc(-c3nc4ccc(Cl)cc4[nH]3)c3ccccn23)cc1`, which growth is on record?
**A.** 69.3%

**Q.** With `O=C(Nc1cccc(-n2cc(-c3ccncc3)c(-c3cc(O)cc(Cl)c3)n2)c1)c1ccc(N2CCOCC2)c(C(F)(F)F)c1` as the compound, how does the growth read?
**A.** -3.65% (active)

**Q.** `COc1cccc(NC(=O)c2sc3nc4c(cc3c2N)C(O)CCC4)c1` (stereo not given) was tested. Which growth did it give?
**A.** 19.6%

**Q.** Which growth does the source give for `O=C(O)CC(Cl)C(Cl)CC(=O)O` (stereo not given) here?
**A.** 110%

**Q.** Which growth does the source give for `CCN(CC)CCCC(C)Nc1nc(-c2ccc(OC)cc2)nc2cc(Cl)ccc12` (stereo not given) here?
**A.** 54.1%

**Q.** With `COc1ccc2c(c1)sc1nc(-c3ccccc3)c(-c3ccsc3)n12` as the compound, how does the growth read?
**A.** 11.6%

**Q.** For `O=C(Nc1cccc(-n2cc(-c3ccncc3)c(-c3cc(O)cc(Cl)c3)n2)c1)c1cc(C(F)(F)F)cc(C(F)(F)F)c1`, which growth is on record?
**A.** 28.9%

**Q.** How did the growth turn out when `Cc1cc2c(C)c3cc(C)c(N)cc3nc2cc1N` was run?
**A.** 28.3%

**Q.** For `COc1ccc2c(c1)O/C(=C\c1ccc([N+](=O)[O-])o1)C2=O`, which growth is on record?
**A.** -26.8% (active)

**Q.** Which growth does the source give for `COc1ccc(-c2nn(-c3cccc(NC(=O)Nc4cc(C(F)(F)F)cc(C(F)(F)F)c4)c3)cc2-c2ccncc2)cc1Cl` here?
**A.** 8.03% (active)

**Q.** `Cc1occc1-c1nnc(SCC(=O)c2ccc(NC(=O)CC(C)C)cc2)o1` was tested. Which growth did it give?
**A.** 74.5%

**Q.** `CC1(C)Cc2c(sc3ncn4nc(-c5ccc(O)cc5)nc4c23)CO1` was tested. Which growth did it give?
**A.** 118%

**Q.** For `O=C(Nc1ccncc1)C(=O)c1cn(S(=O)(=O)c2cc(Cl)cc(Cl)c2)c2ccccc12`, which growth is on record?
**A.** 65.7%

**Q.** How did the growth turn out when `O=C(CCCCC(=O)Nc1ccc2c(c1)/C(=C/c1ccc[nH]1)C(=O)N2)NO` was run?
**A.** 101%

**Q.** With `CO/N=C(/C(=O)NC1C(=O)N2C(C(=O)O)=C(COC(N)=O)CSC12)c1ccco1` (stereo not given) as the compound, how does the growth read?
**A.** 104%

**Q.** Which growth does the source give for `COc1cc(Cc2cc(-c3ccc(Cl)cc3)n[nH]c2=O)ccc1O` here?
**A.** 131%
